# Compounds with a hit are over-represented: about 19% of the library has one in this group of screens.
# DT40 TDP1 CPT: qHTS for Inhibitors of human tyrosyl-DNA phosphodiesterase 1 (TDP1): qHTS in cells in presence of CPT; AID 686979, 2013; chicken DT40 Tdp1-/-;hTDP1 cells + 20 nM CPT, ATP luminescence, 48 h; 420,000 tested, 12% active; Potency, µM (series often up to 46.2 µM), without a hit: at the highest dose activity change, negative = growth inhibition, hits mostly inhibitors; also: potency is read from the fitted curve at half-maximal effect; nearly all actives have a fitted effect of over 55% in size
#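 Cell growth measured by CellTiter-Glo luminescence after a minimum 48 h, 37 C compound exposure with 20 nM CPT in Tdp1-knockout DT40 cells stably expressing hTDP1, seeded 400/well; qHTS titration format.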
# ELG1 DNA repair: qHTS screen for small molecules that inhibit ELG1-dependent DNA repair in human embryonic kidney (HEK293T) cells expressing luciferase-tagged ELG1 | HEK293T ELG1-luciferase reporter, luminescence, 16 h; DNA damage induced by 5-fluorouridine | 330,000 tested, 2.3% active | AID 504467, 2011 | Potency, µM (top dose mostly 46.1 µM), inactives show top-dose activity change, negative = inhibition, usual class: inhibitors; also: potency is read from the fitted curve at half-maximal effect; nearly all actives have a fitted effect of over 55% in size
#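 Luminescence from the luciferase reporter, measured 30 min after ONE-Glo reagent at room temperature, was the read-out. Beforehand, 2,000 cells per well were exposed for 16 hr at 37 °C to 5-fluorouridine together with compound or vehicle.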
# HT1080NT lethal: qHTS for induction of synthetic lethality in tumor cells producing 2HG: qHTS for the HT-1080-NT fibrosarcoma cell line | HT-1080-NT fibrosarcoma viability, CellTiter-Glo ATP luminescence, 48 h | Potency, µM (doses to about 46.1 µM), inactives show top-dose activity, negative = less viability, usual class: cytotoxic | 360,000 tested, 1.6% active | AID 686970, 2013;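 also: NT is the 2HG producing partner of a matched IDH1 knockdown line; potency is read from the fitted curve at half-maximal effect; 0% = DMSO-treated cells and -100% = media-only wells without cells; nearly all actives have a fitted effect of over 55% in size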
#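 Toxicity toward the 2HG-producing NT line was scored as %Activity, normalised to DMSO and no-cell wells, from CellTiter-Glo luminescence after 48 hours' treatment.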
# DT40 TDP1 no CPT: qHTS for Inhibitors of human tyrosyl-DNA phosphodiesterase 1 (TDP1): qHTS in cells in absence of CPT | DT40 Tdp1-/- hTDP1 cells, no CPT, ATP luminescence, 48 h | Potency, µM (doses to about 46.2 µM), without a hit: top-dose activity change, negative = growth inhibition, hits mostly inhibitors | 420,000 tested, 15% active; also: potency is read from the fitted curve at half-maximal effect; nearly all actives have a fitted effect of over 55% in size
#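 Camptothecin absent (DMSO only). Human TDP1-complemented DT40 knockout cells, 400 cells/well, 37 °C for minimum 48 hr; ATP measured via CellTiter-Glo, 30 min dark incubation, luminescence.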
# HT1080 IDH1KD tx: qHTS for induction of synthetic lethality in tumor cells producing 2HG: qHTS for the HT-1080-IDH1KD cell line; AID 686971, 2013; HT-1080 IDH1 knockdown viability, ATP luminescence, 48 h; Potency, µM (highest dose often 46.1 µM), without a hit: at the top dose activity, negative = toxicity, actives largely listed as cytotoxic; 360,000 tested, 2% active;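 also: potency is read from the fitted curve at half-maximal effect; 0% = DMSO wells and -100% = cell-free medium wells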
#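 In this qHTS, HT-1080 cells depleted of IDH1 are exposed for 48 h at 37 °C to compound titrations. Toxicity is scored from CellTiter-Glo luminescence, with DMSO as full viability and medium alone as none.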
# IL1B secr inh: qHTS for Inhibitors of Inflammasome Signaling: IL-1-beta AlphaLISA Primary Screen. THP-1 LPS/ATP IL-1B secretion, AlphaLISA, 16 h; hits give low values. activity change, % at 57.5 µM. 360,000 tested, 4.7% active. AID 743279, 2014; in the data active = activity change below about -50%; inconclusive = mostly about -30% to -49%
#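 Secreted IL-1B measured by AlphaLISA bead assay after 16 h compound exposure of THP-1 cells; compounds (final up to 57.5 uM) added 1 h before LPS (250 ng/mL) and ATP (1.25 mM) stimulation; lower signal means less secretion.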
# The depositor's hits bear a star; u = inconclusive; x = no result given. Unless noted, calls follow the shape of the dose curve; as a rule, active = well fitted curve in the direction sought with a large enough effect; inconclusive = small, poorly fitted or top-dose-only effect, or another doubt; inactive = no such curve, though single readings can be large; an effect the other way counts as inactive or inconclusive. Unless noted, % is scaled to controls: 0 for no effect and ±100 for the full control effect.
SMILES,DT40 TDP1 CPT,ELG1 DNA repair,HT1080NT lethal,DT40 TDP1 no CPT,HT1080 IDH1KD tx,IL1B secr inh
O=[N+]([O-])c1ccc(-c2nc(Nc3ccc(O)cc3)c3ccccc3n2)cc1,-15.1%,u,5.5%,-0.7%,10.4%,-13.8
CCOC(CNC(=O)c1cccn2c(=O)c3cc(Cl)ccc3nc12)OCC,11.6µM*,23.1µM*,18.1%,13µM*,-1.1%,-6.4
C=CCN1CCc2c(cc(O)c(O)c2Br)[C@@H](c2ccccc2)C1,u,x,u,7.31µM*,u,105.7
O=C(CCNS(=O)(=O)c1cccc2nonc12)Nc1ccc(F)cc1,-2.0%,x,x,-6.6%,x,x
CCOC(=O)[C@H]1[C@H]2COc3ccc(Br)cc3[C@@H]2N2C(=O)CN(Cc3ccc(C)cc3)C(=O)[C@@]12C,u,-12.5%,-6.1%,u,1.8%,-22.6
Cc1noc(NS(=O)(=O)c2ccc(N/C=C\C(=O)c3ccc4c(c3)OCO4)cc2)c1C,-23.2%,u,-1.5%,-23.0%,10µM*,5.7
O=C1OC2(c3ccccc31)c1cc(Br)c(O)c(Br)c1Oc1c2cc(Br)c(O)c1Br,-7.1%,x,x,-21.4%,x,x
Cc1ccc(C2=NN(C(=O)CCCC(=O)O)C(c3ccco3)C2)cc1 (stereo unspecified),15.2%,u,9.4%,1.8%,6.4%,33.6
COc1ccccc1NC(=O)CN(c1ccccc1C)S(C)(=O)=O,2.6%,-3.5%,0.3%,-4.0%,-0.6%,10.4
COc1ccc(OC)c(CCNC(=O)C(C)n2nc(C)c3c(C)n(-c4ccc(C)cc4)nc3c2=O)c1 (stereo unspecified),u,-12.8%,-16.6%,18.4µM*,20.6µM*,7.3
O=C(C(=O)N1CCN(C/C=C/c2ccccc2)CC1)c1ccccc1,u,x,-14.2%,u,1.8%,1.5
O=C1Nc2ccccc2C12Nc1ccccc1-c1nc3ccccc3n12 (stereo unspecified),u,14.6µM*,-7.1%,23.1µM*,-15.4%,-22.7
CN1C(=O)/C(=C/c2ccc(OCc3ccccc3F)cc2)N(C)C1=S,u,u,-9.7%,-27.6%,0.4%,0.6
Cc1cccc(C)c1NC(=O)CCCSc1nnc(-c2ccc(F)cc2)n1-c1ccccc1,u,16.4µM*,6.3%,u,1.4%,-18.6
Cc1nonc1C(=O)N/N=C/c1ccncc1,4.5%,3.6%,13.1%,9.7%,-0.2%,15.1
Cc1cc(C)c(CN2CCN(CCCn3ccc(NC(=O)OCc4ccccc4)nc3=O)CC2)c(C)c1,18.4µM*,x,-2.4%,18.4µM*,-6.3%,-54.7*
COc1ccc(CCNC(=O)[C@@H](NC(=O)N2CC(=O)Nc3ccccc32)C(C)C)cc1OC,1.0%,-14.2%,2.7%,26.3%,17.7%,14.4
CSc1cccc(NC(=O)c2cc(S(=O)(=O)N3CCc4ccccc43)cn2C)c1,14.6µM*,u,-7.0%,25.9µM*,-13.4%,-14.5
CCN(CC)C(=O)c1sc2nc(-c3ccc(OC)cc3)cn2c1C,-17.0%,u,-1.4%,u,0.5%,u
Cc1ccc2c(CN(C)Cc3ccccc3)cc(=O)oc2c1C,-22.3%,u,u,14.6µM*,u,1.7
CCN1CCCC1CN(Cc1cc2c(C)cc(C)cc2[nH]c1=O)C(=O)NC1CCCCC1 (stereo unspecified),23.1µM*,-0.2%,u,u,u,-67.4*
N#CC1=C(N)Oc2c(ccc3cccnc23)C1c1cccnc1 (stereo unspecified),5.8µM*,u,7.31µM*,5.17µM*,8.2µM*,61.6
Cc1nn2c(=O)cc(COC(=O)c3ccc(NC(=O)C4CCCCC4)cc3)nc2s1,u,x,x,9.2µM*,x,x
CCc1nc2c(OCCc3cccc(OC)c3)cccn2c1N(C)C(=O)c1cccs1,20.6µM*,x,u,u,u,-1.2
Cc1ccc(S(=O)(=O)c2c(C)cc(C)nc2Oc2cccc(C)c2C)cc1,u,-3.1%,-20.4%,18.4µM*,-3.8%,-7.9
SMILES,DT40 TDP1 CPT,ELG1 DNA repair,HT1080NT lethal,DT40 TDP1 no CPT,HT1080 IDH1KD tx,IL1B secr inh
Cc1ccc(NCC(=O)N/N=C/c2cccn2C)cc1,16.6%,16.0%,-0.8%,u,12.4%,-21.8
Nc1ncnc2c1ncn2[C@H]1O[C@@H](CSCC[C@@H](N)C(=O)O)[C@H](O)[C@@H]1O,17.0%,x,x,-0.7%,x,x
Cc1c(Cl)cccc1-c1ccc(CNc2ccc3[nH]c(=O)[nH]c3c2)o1,3.26µM*,x,x,u,x,x
CCc1nnc2c(NCc3ccc(F)cc3)nc3ccccc3n12,-21.0%,x,x,-8.1%,x,x
COc1ccc(C)c2sc(N3CCN(C(=O)c4ccco4)CC3)nc12,18.4µM*,x,x,18.4µM*,x,x
COC(=O)CNC(=O)c1cc(-c2ccncc2)nc2ccc(C)cc12,-1.1%,7.9%,2.0%,3.2%,1.3%,u
COc1ccc(Cl)cc1NC(=O)c1c(NCc2cccnc2)sc2c1CCC(C)C2 (stereo unspecified),3.66µM*,x,x,4.61µM*,x,x
CCc1ccc(-c2cc(C(F)(F)F)n3nc(C(=O)Nc4cnn(Cc5ccc(C)cc5)c4)cc3n2)s1,5.01µM*,u,u,5.01µM*,3.16µM*,-27.3
S=C(N/N=C/c1ccc(Cl)cc1)N1CCOCC1,0.0092µM*,u,3.6%,0.0184µM*,9.9%,26.8
CCOC(=O)C1CCCN(C(=S)Nc2ccc(S(=O)(=O)N3CCOCC3)cc2)C1 (stereo unspecified),u,u,0.5%,16.4µM*,-10.1%,-6.7
CCOC(=O)C1=CCN(S(=O)(=O)c2ccc(Br)cc2)C1c1cccc(C)c1 (stereo unspecified),u,x,u,25.9µM*,u,6.0
Cc1nc2ccccc2c(C)c1CC(=O)OC(C)C(=O)NC1(C#N)CCCCC1 (stereo unspecified),-3.7%,-1.0%,2.2%,-13.3%,6.1%,-0.9
CCC/C(O)=C1\C(=O)CC(c2ccccc2)CC1=NCCc1c(C)[nH]c2ccccc12 (stereo unspecified),u,u,8.0%,u,-8.5%,u
CCc1cc2ccc(C)cc2nc1SCC(=O)NC1CCCC1,-2.5%,10.2%,0.0%,-2.1%,1.1%,-21.4
COc1ccc(C2NN=C(c3ccc(C)cc3)S2)cc1 (stereo unspecified),-28.3%,u,12.4%,u,14.9%,-22.7
